According to PubChem BioAssay AID1159580 (chemical genetic matrix, 2015):
Screen size: about 5,500 compounds; about 2,000 (36%) were called active. Roughly 18% stayed inconclusive and do not appear here. Rule as the data show it: active = normalized growth mostly below about 0.91 (no sharp cut-off); inconclusive = no clear call, values can overlap the other calls; inactive = mostly above about 0.92. Some of the results follow.

Test: chemical genetic growth profiling, strain panel (AID 1159580);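 also: tested at 20 µM; growth read once vehicle control cultures reached saturation at 30 °C; 1 = growth at the plate median or of vehicle wells; lower values mean less growth of the strain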
Conditions: S. cerevisiae deletion strains, growth OD

Measured: normalized growth

CCCCCCCCCCCCCCCCCCOC[C@H](COP(=O)([O-])OCC[N+](C)(C)C)OC
inactive: locus YAL013W, strain DEP1, hits give low values 1 | locus YAL040C, strain CLN3, hits give low values 1.04 | locus YCL061C, strain MRC1 (second series), hits give low values 1.02 | locus YDR363W, strain ESC2, hits give low values 0.992 | locus YER002W, strain NOP16, hits give low values 1.04 | locus YMR263W, strain SAP30, hits give low values 0.998 | locus YMR307W, strain GAS1, hits give low values 1 | locus YNL153C, strain GIM3, hits give low values 0.997 | locus YNL175C, strain NOP13, hits give low values 1.05 | locus YNL197C, strain WHI3, hits give low values 1.01 | locus YNL224C, strain SQS1, hits give low values 1.04 | locus YNL322C, strain KRE1, hits give low values 0.988 | locus YOR083W, strain WHI5 (second series), hits give low values 1.02

CCCCCCCC/C=C/CCCCCCCCOP(=O)([O-])OCC[N+](C)(C)C
active: locus YAL021C, strain ccr4, hits give low values 0.0587 | locus YAL026C, strain drs2, hits give low values 0.0561 | locus YAL030W, strain snc1, hits give low values 0.053 | locus YBL061C, strain skt5, hits give low values 0.0558 | locus YBR009C, strain hhf1, hits give low values 0.0546 | locus YBR023C, strain chs3, hits give low values 0.0583 | locus YBR171W, strain sec66, hits give low values 0.0745 | locus YBR231C, strain swc5, hits give low values 0.0586 | locus YBR279W, strain paf1, hits give low values 0.0563 | locus YCL011C, strain gbp2, hits give low values 0.0519 | locus YCL016C, strain dcc1, hits give low values 0.0586 | locus YCL061C, strain MRC1, hits give low values 0.0589 | locus YCL069W, strain vba3, hits give low values 0.0556 | locus YCR088W, strain abp1, hits give low values 0.0562 | locus YDL005C, strain med2, hits give low values 0.0694 | locus YDL040C, strain nat1, hits give low values 0.0556 | locus YDR001C, strain nth1, hits give low values 0.0555 | locus YDR069C, strain doa4, hits give low values 0.0593 | locus YDR137W, strain rgp1, hits give low values 0.105 | locus YDR159W, strain sac3, hits give low values 0.0716 | locus YDR195W, strain ref2 0.0966 | locus YDR297W, strain sur2, hits give low values 0.0533 | locus YDR334W, strain swr1, hits give low values 0.0581 | locus YDR335W, strain msn5, hits give low values 0.0561 | locus YDR392W, strain spt3, hits give low values 0.0625 | locus YEL003W, strain gim4, hits give low values 0.0513 | locus YEL037C, strain rad23, hits give low values 0.0533 | locus YEL061C, strain CIN8 (second series), hits give low values 0.0564 | locus YER015W, strain faa2, hits give low values 0.0609 | locus YER016W, strain bim1, hits give low values 0.0567 | locus YER111C, strain swi4, hits give low values 0.0743 | locus YER155C, strain BEM2 (second series), hits give low values 0.0793 | locus YFR010W, strain ubp6, hits give low values 0.0589 | locus YGL167C, strain pmr1, hits give low values 0.0691 | locus YGL173C, strain kem1, hits give low values 0.0671 | locus YGL227W, strain vid30, hits give low values 0.0578 | locus YGL240W, strain doc1, hits give low values 0.0658 | locus YGL253W, strain hxk2, hits give low values 0.0494 | locus YHR013C, strain ard1, hits give low values 0.0918 | locus YHR027C, strain rpn1, hits give low values 0.0597 | locus YHR142W, strain chs7, hits give low values 0.0608 | locus YJL092W, strain hpr5, hits give low values 0.0556 | locus YJL095W, strain BCK1 (second series), hits give low values 0.0534 | locus YJL115W, strain asf1, hits give low values 0.0664 | locus YJL129C, strain trk1, hits give low values 0.0759 | locus YJL154C, strain vps35, hits give low values 0.0613 | locus YJL164C, strain tpk1, hits give low values 0.0536 | locus YJL166W, strain qcr8, hits give low values 0.0552 | locus YJL187C, strain SWE1, hits give low values 0.055 | locus YKL160W, strain elf1, hits give low values 0.0575 | locus YKR026C, strain gcn3, hits give low values 0.0565 | locus YKR091W, strain srl3, hits give low values 0.0556 | locus YLL001W, strain dnm1, hits give low values 0.0557 | locus YLL026W, hits give low values 0.0528 | locus YLL041C, strain sdh2, hits give low values 0.0534 | locus YLR027C, strain aat2, hits give low values 0.0482 | locus YLR221C, strain rsa3, hits give low values 0.0536 | locus YLR258W, strain gsy2, hits give low values 0.0544 | locus YLR262C, strain YPT6 (second series), hits give low values 0.0801 | locus YLR320W, strain mms22, hits give low values 0.066 | locus YLR342W, strain FKS1, hits give low values 0.0588 | locus YLR357W, strain rsc2, hits give low values 0.106 | locus YLR370C, strain arc18, hits give low values 0.056 | locus YLR384C, strain iki3, hits give low values 0.0574 | locus YML120C, strain ndi1, hits give low values 0.0534 | locus YMR058W, strain fet3, hits give low values 0.0555 | locus YMR125W, strain sto1, hits give low values 0.062 | locus YMR129W, hits give low values 0.0548 | locus YMR205C, strain PFK2, hits give low values 0.0726 | locus YMR231W, strain pep5, hits give low values 0.065 | locus YNL071W, strain lat1, hits give low values 0.0563 | locus YNL209W, strain ssb2, hits give low values 0.0577 | locus YNL248C, strain rpa49, hits give low values 0.0552 | locus YNL322C, strain KRE1 (second series), hits give low values 0.0595 | locus YNR049C, strain mso1, hits give low values 0.0525 | locus YOR001W, strain rrp6, hits give low values 0.0584 | locus YOR070C, strain gyp1, hits give low values 0.0589 | locus YOR080W, strain dia2, hits give low values 0.0596 | locus YOR083W, strain WHI5, hits give low values 0.0554 | locus YOR106W, strain vam3, hits give low values 0.0591 | locus YOR265W, strain rbl2, hits give low values 0.0537 | locus YOR270C, strain vph1, hits give low values 0.072 | locus YOR290C, strain snf2, hits give low values 0.0546 | locus YPL051W, strain arl3, hits give low values 0.0574 | locus YPL078C, strain atp4, hits give low values 0.058 | locus YPL106C, strain sse1, hits give low values 0.0823 | locus YPL240C, strain hsp82, hits give low values 0.054
